Assay outcomes: PubChem BioAssay, several laboratories
697 NFkB inh: inhibitors of PMA/ionomycin-induced NF-kB reporter, 697 cells, primary screen, B-cell NF-kB inhibitor project, cell-based, luminescence, uHTS | inhibition, % at 4 µM | 0.33% of 330,000 active | 697 B-cell NF-kB luciferase reporter, 16 h; in the data active = inhibition above about 35%
GalR3 antagonist: GalR3 antagonists in HEK293 cells, primary screen, cell-based, fluorescence readout | 0.44% of 360,000 active | inhibition, % at 3 µM | HEK293 GalR3-CNG cAMP membrane potential fluorescence; galR3 body fused to GalR1 C-terminus | Galanin receptor type 3 (Homo sapiens), O60755;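 active = inhibition above the screen-wide average plus 3 SD, cut at about 13% in these data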;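 also: forskolin and galanin both at EC90 stimulate the cells; cAMP rise reported by CNG channel membrane potential dye signal; 0% = forskolin plus galanin with DMSO and 100% = forskolin alone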
Target sequence (O60755 1-299 limits assumed): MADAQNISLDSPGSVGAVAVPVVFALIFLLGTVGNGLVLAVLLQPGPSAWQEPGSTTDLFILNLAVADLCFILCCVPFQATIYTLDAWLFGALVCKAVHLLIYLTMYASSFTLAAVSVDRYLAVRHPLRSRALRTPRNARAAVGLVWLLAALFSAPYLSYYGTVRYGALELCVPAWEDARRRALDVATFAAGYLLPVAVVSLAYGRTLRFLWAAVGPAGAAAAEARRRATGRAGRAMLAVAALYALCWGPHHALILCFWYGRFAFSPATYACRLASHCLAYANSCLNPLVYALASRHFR
Gli-Sufu antag: Gli-Sufu pathway antagonists, primary screen, luciferase luminescence, Sufu-KO-LIGHT cells, uHTS. Sufu-KO-LIGHT fibroblasts, Gli luciferase reporter luminescence. inhibition, % at 5 µM. 0.74% of 340,000 active. AID 588413, 2011;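 active = inhibition above about 55%, limit read from the data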;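 also: 0% = DMSO-treated cells and 100% = wells with medium but no cells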
Jurkat NFkB inh: inhibitors of induced NF-kB luciferase reporter, primary screen, TCR NF-kB activation inhibitor project, cell-based, luminescence, uHTS | Jurkat, PMA/ionomycin-induced NF-kB luciferase reporter | 0.53% of 330,000 active | inhibition, % at 4 µM | AID 435003, 2010; in the data active = inhibition above about 50%
COUP-TFII inh: NR2F2 transcriptional activity inhibitors, primary screen, cell-based, luciferase reporter, HEK293T, luminescence; HEK293T NGFI-A luciferase reporter; 0.7% of 370,000 active; inhibition, % at 8.6 µM; COUP transcription factor 2 (Homo sapiens), P24468; AID 686940, 2013;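 active = inhibition above a per-plate cutoff, mean inhibition of test wells between control levels plus 3 SD, cut at about 38% in these data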;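 also: cells cotransfected with COUP-TFII expression vector driving the NGFI-A reporter; 0% = median of COUP-TF2 test wells and 100% = reporter-only cells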
Jurkat NFkB conf: PMA/ionomycin-induced NF-kB reporter inhibitors, Jurkat retest, confirmation, T-cell NF-kB inhibitor project, cell-based, luminescence, single concentration; AID 435020, 2010; inhibition, % at 4 µM; shares compounds with Jurkat NFkB inh; 27% of 2,700 active; Jurkat NF-kB luciferase, 16 h;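 active = inhibition reaching about 45% at 4 µM in either replicate, limit read from the data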;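 also: plate controls were PMA/ionomycin stimulated DMSO wells for no effect and unstimulated DMSO wells for full effect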
Active calls of the source: *; . = not tested or not shown. Shown are actives, neighbours in structure and some others; about 2% of the full set was active somewhere.

SMILES	697 NFkB inh	GalR3 antagonist	Gli-Sufu antag	Jurkat NFkB inh	COUP-TFII inh	Jurkat NFkB conf
CCCC1CCC2(CC1)CCC2OC(=S)NCc1cccc(OC)c1 (stereo not given)	.	.	.	.	1	.
O=C(NC1CCCCN(Cc2cccc(Cl)c2)C1=O)c1cccc(F)c1 (stereo not given)	.	.	.	.	0	.
COC(=O)[C@]12C[C@H](CC(=O)N3CCC(c4ccccc4)CC3)C(=O)N(Cc3ccco3)C1=C[C@H](C(C)C)O[C@@H]2C1CC1	.	.	.	.	0	.
COc1ccc(S[C@]2(C(=O)N3CCCC3)CC(=O)N(C(=O)CCc3ccccc3)[C@@H]2c2ccc(OC)cc2)cc1	.	.	.	.	6	.
COc1cc(NC(=O)C2CCCN(S(=O)(=O)c3cc(OC)ccc3OC)C2)cc(OC)c1 (stereo not given)	.	.	.	.	-6	.
COc1ccc(NC(=O)C(=S)NC2CCCCC2)cc1	-141	3	-109	-156	-49	-49
COC(=O)[C@H](CC(C)C)N(Cc1cn(Cc2ccccc2)nn1)S(=O)(=O)c1ccc(F)cc1Br	.	.	.	.	-16	.
COc1ccc(Cl)cc1NC(=O)CN(C)CC(=O)Nc1ccccc1N1CCOCC1	-28	-6	9	63*	-4	43
Cc1c(C(=O)C(=O)N2CC=C(c3ccccc3)CC2)c2ccccc2n1C	-52	-6	4	53*	-6	20
COc1ccc(C(=O)Nc2cccc(C(=O)N/N=C/c3ccc(OC)cc3OC)c2)cc1	-14	-3	-4	57*	-29	2
CCC(=O)Nc1sc(C(=O)Nc2ccccc2F)c(C)c1C(=O)OC	-122	0	-93	-84	-63	.
Cc1cc(C)c2nc(C)cc(N/N=C/c3ccc(O)cc3)c2c1	-7	-10	9	98*	-1	81*
Cc1cc(S(=O)(=O)N2CCN=C2c2ccccc2)ccc1F	-26	-8	0	8	4	.
CCN(CC(=O)Nc1ccc(NC(C)=O)cc1)C(=O)c1ccc(COc2ccccc2)o1	11	-5	1	19	-13	.
COC(=O)c1ccc(Nc2cc(C)nc3ccc(C)cc23)cc1	-62	-1	9	59*	7	29
C=CCN(C(=O)[C@@H](C)[C@@H](O)c1ccc(C(C)=O)cc1)c1ccccc1	.	.	.	.	-10	.
N#Cc1ccccc1NCCCN1CCC(C(O)(c2ccccc2)c2ccccc2)CC1	.	.	.	.	-25	.
CC1CC(C)CN(CCCNS(=O)(=O)c2cc3c(cc2Br)CCN3C(=O)C2CC2)C1 (stereo not given)	.	.	.	.	3	.
O=C(COc1ccc(Oc2ccccc2)cc1)NCc1cn2ccccc2n1	4	1	-2	63*	1	23
O=C(NC(=S)Nc1ccc(N2CCCCC2)cc1)c1cccs1	-106	-7	4	-172	-32	-108
COC(=O)[C@@H]1N=C(c2ccc(OC)cc2)O[C@]12C(=O)N(Cc1cn(Cc3ccccc3)nn1)c1cccc(Cl)c12	.	.	.	.	12	.
Cc1cc(C(=O)Nc2nc(-c3ccccn3)cs2)ccc1[N+](=O)[O-]	-3	-10	-4	-3	-10	.
COc1ccc(/C(C)=N/OCC(=O)Nc2nc3ccccc3s2)cc1	-4	-9	-7	15	-13	.
N#CCC(CNc1ncc(C(F)(F)F)cc1Cl)OC(=O)c1cccc([N+](=O)[O-])c1 (stereo not given)	16	-2	49	66*	-13	14
Cc1ccc(-n2nc3c(=O)n(CC(=O)NC(C)CCc4ccccc4)nc(C)c3c2C)cc1 (stereo not given)	16	.	14	53*	.	63*
SMILES	697 NFkB inh	GalR3 antagonist	Gli-Sufu antag	Jurkat NFkB inh	COUP-TFII inh	Jurkat NFkB conf
c1ccc(-c2cnc(-c3ccccc3)nn2)cc1	-240	1	-114	-178	-55	-102
COc1ccc(N2CC(C(=O)N/N=C/c3ccc(C)cc3)CC2=O)cc1 (stereo not given)	-37	-4	4	55*	8	18
CN1C(=O)C[C@@](C#N)(C(=O)N2CCCC2)[C@H]1c1ccccc1	.	.	.	.	-2	.
CC(=O)Nc1sc2c(c1C#N)CCCC2	8	-2	-4	-17	-14	.
COc1cccc(CNC(=O)CN2CCCc3ccccc32)c1OC	.	.	.	.	6	.
Cc1ccc(C(=O)CSC2=C(C#N)C(c3ccco3)C3=C(CCCC3=O)N2)cc1 (stereo not given)	-84	0	-7	67*	-9	44
COC(=O)[C@]12C[C@H](CC(=O)N3CCN(C(=O)c4ccco4)CC3)C(=O)N(CCc3ccc(OC)c(OC)c3)C1=C[C@H](COCc1ccccc1)O[C@@H]2C	.	.	.	.	8	.
CCOC(=O)[C@]12CCCC3=C1N(CCC3)C(=O)[C@@H](CC(=O)NCc1cccc(C(F)(F)F)c1)C2	.	.	.	.	0	.
Cc1ccc(C2=NNC(c3cccc(F)c3)S2)cc1 (stereo not given)	-233	-3	-83	-167	-18	-76
Nc1ccccc1C#CC(=O)c1ccccc1	-109	-9	-10	52*	-20	13
CCCCCCCCCCCCCCCC[n+]1ccc(C(N)=O)cc1	-58	-8	17	56*	16	40
CCn1c2ccccc2c2cc(NC(=O)CNCc3ccccc3OC)ccc21	-5	-5	-6	53*	2	24
O=C(Cn1cnc2ccccc2c1=O)N1CCN(C(=O)C2CCCO2)CC1 (stereo not given)	.	.	.	.	-9	.
Cc1ccc2nc(C)c(CN3CCN(c4ccc([N+](=O)[O-])cc4Cl)CC3)n2c1	-26	4	.	51*	19	46*
Cc1cccc(NC(=O)Nc2ccccc2C(=O)N2CCCC2)c1	.	.	.	.	-14	.
CCOC(=O)c1ccc(Nc2cnc3ccccc3n2)cc1	-116	1	-35	-150	-17	-116
CN(Cc1ccccc1)C(=O)c1ccc(NC(=O)Cc2ccc(NC(=O)C3CCCN(C(=O)C4CCC4)C3)cc2)cc1 (stereo not given)	.	-7	-1	.	10	.
COc1ccc(CN(CCN2CCOCC2)C(=O)c2cc(Cl)ccc2F)cc1OC	.	.	.	.	-6	.
Cc1ccc2cc(/C=N/NC(=O)c3ccc(F)cc3)c(Cl)nc2c1	19	1	3	7	6	.
O=[N+]([O-])c1cc(C=NN2CCN(Cc3ccccc3Cl)CC2)ccc1Cl	.	.	.	.	-5	.
